High-throughput results: PubChem, National Center for Advancing Translational Sciences (NCATS)
FLuc counter: counter-screen for miR-21 project: firefly luciferase inhibitors or activators; P08659; purified FLuc, Km substrates, luminescence inhibition; Potency, µM (series often up to 57.5 µM), for the others: top-dose activity change, negative = inhibition, actives largely listed as inhibitors; 360,000 compounds, 6.9% hits; AID 588342;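 further: plate controls were vehicle for no effect and reference inhibitor for full effect; nearly all actives have a fitted effect of over 55% in size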
Target sequence (P08659 whole entry, looked up): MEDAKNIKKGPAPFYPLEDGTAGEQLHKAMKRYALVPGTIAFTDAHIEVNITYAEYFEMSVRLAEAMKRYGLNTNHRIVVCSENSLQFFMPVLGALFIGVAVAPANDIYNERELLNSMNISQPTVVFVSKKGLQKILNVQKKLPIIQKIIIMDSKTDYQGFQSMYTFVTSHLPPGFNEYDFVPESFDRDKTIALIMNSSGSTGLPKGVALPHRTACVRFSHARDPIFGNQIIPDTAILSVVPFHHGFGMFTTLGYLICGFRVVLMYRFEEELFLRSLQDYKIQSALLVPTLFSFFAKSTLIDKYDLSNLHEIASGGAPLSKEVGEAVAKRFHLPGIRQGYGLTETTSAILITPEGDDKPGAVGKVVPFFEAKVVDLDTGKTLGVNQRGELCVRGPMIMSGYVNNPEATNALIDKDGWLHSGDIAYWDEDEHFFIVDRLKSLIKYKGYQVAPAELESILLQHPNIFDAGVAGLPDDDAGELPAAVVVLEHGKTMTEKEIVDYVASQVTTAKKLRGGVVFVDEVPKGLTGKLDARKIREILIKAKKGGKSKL
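Purified P. pyralis luciferase (10nM final) with 10uM D-luciferin and 10uM ATP (Km levels) in 50mM Tris acetate pH 7.5, 10mM Mg acetate, 0.01% Tween-20, 0.05% BSA; qHTS 6-point titration, ~60 µM downward; luminescence read.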
Luc counter: counter-screen: inhibitors of Kinase-Glo firefly luciferase; Q27757; Kinase-Glo luciferase, ATP luminescence, 8 min; Potency, µM (series often up to 38.3 µM), for inactives: at the highest dose activity change, negative = inhibition, actives largely listed as inhibitors; 200,000 compounds, 0.28% hits; further: on the % scale 0 is the no-effect control and ±100 the full control effect; nearly all actives have a fitted effect of over 60% in size
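Compound is pinned into ATP-containing buffer (10 uM ATP, imidazole pH 7.2, 7 mM MgCl2). Kinase-Glo luciferase reagent is then added. Light output is recorded following an 8-min room-temperature incubation.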
SMN2 splice up: increases expression of the SMN2 splice variant; HEK293 SMN2-luciferase splicing reporter, luminescence, 30-36 h; Potency, µM (titrated, usually from 46.1 µM), without a hit: at the highest dose activity change, positive = activation, most hits filed as activators; 210,000 compounds, 2.8% hits; further: % of control where 0% means no effect; nearly all actives have a fitted effect of over 55% in size
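qHTS luciferase splicing reporter: luminescence rises when SMN2 exon 7 is included in transfected HEK293 cells. Compound exposure lasted 30-36 h at 37C, with 4.5 mM final sodium butyrate as control, followed by a ONE-Glo read.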
NPC1 promoter act: activates the NPC1 promoter. Huh7 NPC1 promoter luciferase reporter, 24 h. 320,000 compounds, 2.4% hits. Potency, µM (series often up to 9.22 µM), inactives show at the highest dose activation, actives largely listed as activators; further: % of control where 0% means no effect; nearly all actives have a fitted effect of over 60% in size
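Huh7 reporter cells (NPC1 promoter driving luciferase) are dosed with compound for 24 h at 37 °C, 5% CO2; luciferase detection reagent is then added and luminescence measured after 10 min at ambient temperature.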
ELG1 genotox: induces genotoxicity in HEK293T cells with luciferase-tagged ELG1; HEK293T ELG1-luciferase reporter, luminescence, 16 h; Potency, µM (titrated, usually from 46 µM), for the others: at the top dose activity change, positive = activation, usual class: activators; 330,000 compounds, 1.3% hits; further: % of control where 0% means no effect; nearly all actives have a fitted effect of over 60% in size
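Reporter readout depends on ELG1 protein level, which increases with genetic stress. After 16 hr compound exposure at 37 °C, luciferase activity was quantified using ONE-Glo.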
Rab9 promoter act: activates the Rab9 promoter | Huh7 Rab9 promoter-luciferase reporter, luminescence, 24 h | 320,000 compounds, 2.8% hits | Potency, µM (top dose mostly 9.22 µM), for inactives: top-dose activation, negative = inhibition, usual class: activators | AID 485297; further: % of control where 0% means no effect; nearly all actives have a fitted effect of over 60% in size
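Using Huh7 cells stably transfected with Rab9 promoter–luciferase, compounds were incubated 24 h at 37 °C, 5% CO2; luciferase luminescence was read 10 min after reagent addition.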
Numbers without * were called inactive; [ ] = dose if it differs, or a comment. Compounds with a hit are over-represented: about 7.5% of the library has one in this group of screens. The call rests on the fitted dose curve; in most records, active means well fitted curve in the direction sought with a large enough effect; inconclusive means small, poorly fitted or top-dose-only effect, or another doubt; inactive means no such curve, though single readings can be large; an effect the other way counts as inactive or inconclusive. Potency means the concentration at half of the fitted maximal effect.

Screening O=C(N/N=C/c1cccc(O)c1)c1ccccc1O returned FLuc counter 1.51µM*, NPC1 promoter act 0.9%, ELG1 genotox inconclusive and Rab9 promoter act 8.5%.
Screening CCC(=O)NC1Cc2ccccc2C(c2ccccc2)C1 (configuration not stated) returned SMN2 splice up -7.1%.
CC(=O)COc1ccc(-c2csnn2)cc1 was read as FLuc counter -13.5%, NPC1 promoter act 15.2%, ELG1 genotox 14.2% and Rab9 promoter act 26.1%.
Screening CCCc1ccc2oc(C(=O)NCCc3nc(C(=O)OCC)cs3)c(C)c2c1 returned FLuc counter 13.5µM*, NPC1 promoter act 3.98µM*, ELG1 genotox 13.8% and Rab9 promoter act 2µM*.
Screening Cc1occc1C(=O)Nc1cccc([N+](=O)[O-])c1C returned FLuc counter -2.5%, NPC1 promoter act -3.2%, ELG1 genotox 0.3% and Rab9 promoter act 13.3%.
For Fc1ccc(/C=N/n2c(-c3cccs3)n[nH]c2=S)cc1 the results were FLuc counter 5.6%, Luc counter 20.1%, SMN2 splice up 17.5%, NPC1 promoter act -3.3%, ELG1 genotox -1.0% and Rab9 promoter act -0.6%.
For COc1ccc(/C=N/Nc2nc(C)cc(-c3ccccc3)n2)cc1OC the results were FLuc counter 13.5µM*, NPC1 promoter act -1.7%, ELG1 genotox -12.6% and Rab9 promoter act 1.0%.
`O=C(/C=C/c1cccc(O)c1)c1ccc(N2CCOCC2)cc1` gave FLuc counter 1.2µM*, NPC1 promoter act inconclusive, ELG1 genotox 12.1% and Rab9 promoter act inconclusive.
For O=C(CN1C(=O)NC2(CCCCC2)C1=O)N1CCN(c2ncccn2)CC1 the results were FLuc counter 2.9%, NPC1 promoter act -0.3%, ELG1 genotox 1.4% and Rab9 promoter act -1.7%.
Nc1ccc(-c2nc3ccc(N)cc3o2)cc1 was read as FLuc counter 1.51µM*, Luc counter inconclusive, SMN2 splice up inconclusive, NPC1 promoter act inconclusive, ELG1 genotox 20.6µM* and Rab9 promoter act inconclusive.
Nc1nc(-c2ccc3c(c2)OCCO3)cs1 was read as FLuc counter 9.53µM*, Luc counter -1.9%, SMN2 splice up 15.8µM*, NPC1 promoter act 3.55µM*, ELG1 genotox 20.6µM* and Rab9 promoter act 3.55µM*.
Screening CC(C)c1cc(C(=O)N/N=C/c2c[nH]c3ccccc23)n[nH]1 returned FLuc counter 23.9µM*, NPC1 promoter act 12.6%, ELG1 genotox 5.2% and Rab9 promoter act 15.5%.
COc1cc(OC)cc(C(=O)Nc2cc(-c3nc4ccccc4[nH]3)ccc2C)c1 was read as FLuc counter 7.57µM* and SMN2 splice up 0.1%.
For S=C(c1ccc(-c2cc(Cl)ccc2Cl)o1)N1CCOCC1 the results were FLuc counter inconclusive, Luc counter -1.8%, SMN2 splice up -16.4%, NPC1 promoter act 1.1%, ELG1 genotox 0.5% and Rab9 promoter act -3.5%.
Screening COc1ccccc1-c1cc(C(=O)NCCN2CCOCC2)no1 returned FLuc counter -17.9%, Luc counter -6.1%, SMN2 splice up -4.1%, NPC1 promoter act 0.9%, ELG1 genotox 5.0% and Rab9 promoter act -6.0%.
Screening CCOc1ccc(N/C=C/C(=O)c2ccc3ccccc3c2)c([N+](=O)[O-])c1 returned FLuc counter 0.849µM*, Luc counter 7.1%, SMN2 splice up 2.51µM*, NPC1 promoter act 2µM*, ELG1 genotox 15.9% and Rab9 promoter act 2µM*.
For Cc1c(C(=O)N2CCCC2)oc2ccc(Br)cc12 the results were FLuc counter inconclusive, NPC1 promoter act 5.4%, ELG1 genotox 24.9% and Rab9 promoter act 2.9%.
For C=CCNC(=O)c1onc(CS(=O)(=O)c2cc(C)cc(C)c2)c1C(=O)NCC=C the results were FLuc counter -2.4%, NPC1 promoter act -1.1%, ELG1 genotox -0.5% and Rab9 promoter act 1.7%.
Screening COc1cc(-c2cc(C(=O)Nc3nc4ccccc4s3)c3ccccc3n2)cc(OC)c1OC returned FLuc counter 15.1µM*, Luc counter -2.5%, SMN2 splice up -20.1%, NPC1 promoter act 11.7%, ELG1 genotox -6.5% and Rab9 promoter act -2.4%.
For COc1ccc(Cl)cc1NC(=O)CCc1c(C)nc2c(c1C)c(=O)n(C)c(=O)n2C the results were FLuc counter 0.4% and SMN2 splice up -2.8%.
`CCC(C)c1ccc(NC(=O)Nc2cccnc2)cc1` (configuration not stated) gave FLuc counter 1.69µM*, NPC1 promoter act 1.78µM*, ELG1 genotox inconclusive and Rab9 promoter act 4.47µM*.
For O=C(N/N=C/C(Br)=C/c1ccccc1)c1ccccc1[N+](=O)[O-] the results were FLuc counter inconclusive, NPC1 promoter act -3.2%, ELG1 genotox 3.4% and Rab9 promoter act -0.3%.
`CC(=O)c1cccc(NC(=O)c2ccc3c(c2)OCO3)c1` gave FLuc counter 26.9µM*, NPC1 promoter act inconclusive, ELG1 genotox 15.8% and Rab9 promoter act inconclusive.
CCCn1nc(NC(=O)c2ccccn2)c2cc3cc(C)ccc3nc21 was read as FLuc counter 10.7µM*, Luc counter 2.4%, SMN2 splice up inconclusive, NPC1 promoter act 28.5%, ELG1 genotox 6.1% and Rab9 promoter act 14.6%.
`COc1ccc(CN(C(=O)c2cc3ccccc3oc2=O)C2CCS(=O)(=O)C2)cc1` (configuration not stated) gave FLuc counter -12.7%, SMN2 splice up -6.6%, NPC1 promoter act -4.3%, ELG1 genotox 7.1% and Rab9 promoter act 2.7%.
Screening Cc1cc2c(=O)oc(-c3ccc(Br)cc3)nc2s1 returned FLuc counter 1.9µM*, NPC1 promoter act 26.9%, ELG1 genotox inconclusive and Rab9 promoter act 21.5%.
For CCc1ccc(C(=O)Nc2cc(C)ccc2F)s1 the results were FLuc counter 19µM*, Luc counter -27.2%, SMN2 splice up inconclusive, NPC1 promoter act 0.1%, ELG1 genotox 21.5% and Rab9 promoter act 23.4%.
`Cc1nc(/N=C(\N)Nc2ccccc2)nc2ccccc12` gave FLuc counter 12µM*, Luc counter -5.1%, SMN2 splice up 24.4%, NPC1 promoter act inconclusive, ELG1 genotox 3.4% and Rab9 promoter act 25.0%.
O=S(=O)(c1cccc(-c2csc(-c3cccnc3)n2)c1)N1CCOCC1 was read as FLuc counter -1.8%, NPC1 promoter act -1.1%, ELG1 genotox -1.0% and Rab9 promoter act inconclusive.
Screening COc1cc(C=O)ccc1OCC(=O)N1CCOCC1 returned FLuc counter -0.1%[2.3 µM], Luc counter 3.4%, SMN2 splice up 14.6%, NPC1 promoter act -0.4%, ELG1 genotox 0.0% and Rab9 promoter act -1.1%.
Screening O=C(O)CNS(=O)(=O)c1cccc(Cl)c1 returned FLuc counter 1.9%, NPC1 promoter act 0.6%, ELG1 genotox -0.5% and Rab9 promoter act -1.5%.
COc1ccc(CCNC(=O)c2cc(=O)[nH]c3ccc(S(=O)(=O)N4CCCCC4C)cc23)cc1OC (configuration not stated) was read as FLuc counter -6.5%.
